For some of these results: Measured potencies and affinities stand elsewhere.

Common to all, as to design: scale not given: direction of the effect not stated beside the values
For assay [1], the target named is Protein translocase subunit SecA (Escherichia coli (strain K12)) (UniProt P10408). The assay is described as follows: Assay to Identify E. coli SecA ATPase Inhibitors. The assay is classed as functional. The note with it: 30 µM.
In assay [2] the target is T1, Ubiquitin-activating enzyme e1, putative (Leishmania donovani (strain BPK282A1)) (UniProt E9BSI1).
T1 sequence (whole entry): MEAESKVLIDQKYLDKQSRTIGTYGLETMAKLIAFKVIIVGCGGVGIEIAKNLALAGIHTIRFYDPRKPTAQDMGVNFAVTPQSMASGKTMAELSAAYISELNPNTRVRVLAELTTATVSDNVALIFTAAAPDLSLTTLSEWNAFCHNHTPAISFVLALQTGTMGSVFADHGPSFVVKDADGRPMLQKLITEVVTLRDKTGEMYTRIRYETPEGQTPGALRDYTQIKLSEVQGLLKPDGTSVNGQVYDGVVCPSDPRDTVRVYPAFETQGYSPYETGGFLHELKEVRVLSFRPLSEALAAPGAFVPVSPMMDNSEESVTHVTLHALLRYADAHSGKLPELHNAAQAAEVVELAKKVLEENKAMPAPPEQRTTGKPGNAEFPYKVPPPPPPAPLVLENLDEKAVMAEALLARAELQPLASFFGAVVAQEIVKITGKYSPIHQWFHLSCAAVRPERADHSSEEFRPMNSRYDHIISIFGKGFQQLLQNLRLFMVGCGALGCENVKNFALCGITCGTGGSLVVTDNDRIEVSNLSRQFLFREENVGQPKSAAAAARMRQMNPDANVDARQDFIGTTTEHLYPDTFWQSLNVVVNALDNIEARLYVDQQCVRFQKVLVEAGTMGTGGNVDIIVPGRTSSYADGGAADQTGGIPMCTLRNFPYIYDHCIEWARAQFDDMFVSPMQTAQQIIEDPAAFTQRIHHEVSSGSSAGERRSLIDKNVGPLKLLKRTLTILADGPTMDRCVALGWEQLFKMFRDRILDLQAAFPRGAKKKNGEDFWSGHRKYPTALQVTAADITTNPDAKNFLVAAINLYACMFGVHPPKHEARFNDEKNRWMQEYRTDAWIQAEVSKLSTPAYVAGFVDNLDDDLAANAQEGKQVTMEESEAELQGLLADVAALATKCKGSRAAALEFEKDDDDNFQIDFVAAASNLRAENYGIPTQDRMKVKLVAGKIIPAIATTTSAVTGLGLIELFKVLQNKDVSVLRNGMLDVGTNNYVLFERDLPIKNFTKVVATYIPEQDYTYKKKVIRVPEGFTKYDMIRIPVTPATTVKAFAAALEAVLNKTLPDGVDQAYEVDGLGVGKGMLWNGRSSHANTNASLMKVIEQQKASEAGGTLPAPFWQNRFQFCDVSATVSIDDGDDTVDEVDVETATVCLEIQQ
The assay is described as follows: Leishmania donovani Ubiquitin Activating Enzyme (LdE1). The class given is functional. The conditions noted are these: 30 µM.

Assay [3] has as its target AMP-activated protein kinase, AMPK (Homo sapiens) (UniProt P54646+O43741+P54619+Q9UGJ0+Q9Y478+Q13131+Q9UGI9). The assay is described as follows: AMP-dependent Kinase enzyme assay. An in vitro enzyme assay that detects ADP turnover that is directly proportional to AMPK activity. This uses naive AMPK that is activated during the assay with MK-8722. The assay is classed as functional. The note with it: 30 µM.

Assay [4] has as its target Sialic acid-binding Ig-like lectin 9 (Homo sapiens) (UniProt Q9Y336). The assay is described as follows: Hs-Siglec9 ALPHAscreen SOP 20170721. The conditions noted are these: 10 µM.
In the next assay the test system is Trypanosoma cruzi. The assay is described as follows: Trypanosoma cruzi phosphomannomutase and mannose-1-phosphate guanylyltransferase assay. The assay is classed as functional. The conditions noted are these: 10 µM.
Assay [5] deals with T2, Arginase-2, mitochondrial (Homo sapiens) (UniProt P78540).
T2 sequence (whole entry): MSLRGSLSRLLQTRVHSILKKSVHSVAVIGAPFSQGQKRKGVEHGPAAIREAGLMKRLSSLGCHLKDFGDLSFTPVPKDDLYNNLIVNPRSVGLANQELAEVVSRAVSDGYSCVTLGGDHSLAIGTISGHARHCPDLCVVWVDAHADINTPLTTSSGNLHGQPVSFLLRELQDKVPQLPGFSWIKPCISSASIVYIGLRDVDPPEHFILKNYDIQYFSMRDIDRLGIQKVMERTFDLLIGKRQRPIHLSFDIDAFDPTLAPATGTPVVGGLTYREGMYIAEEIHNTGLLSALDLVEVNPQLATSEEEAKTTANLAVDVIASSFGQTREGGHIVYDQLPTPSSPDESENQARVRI
The assay is described as follows: in vitro enzyme assay to detect the production of urea directly proportional to the activity of Arginase II. Also: in the data most compounds retested in dose-response had high values. The note with it: 33.3 µM. The assay is classed as functional.

Assay [6] addresses T3, Proteasome subunit beta (Trypanosoma cruzi) (UniProt O96673).
T3 sequence (whole entry): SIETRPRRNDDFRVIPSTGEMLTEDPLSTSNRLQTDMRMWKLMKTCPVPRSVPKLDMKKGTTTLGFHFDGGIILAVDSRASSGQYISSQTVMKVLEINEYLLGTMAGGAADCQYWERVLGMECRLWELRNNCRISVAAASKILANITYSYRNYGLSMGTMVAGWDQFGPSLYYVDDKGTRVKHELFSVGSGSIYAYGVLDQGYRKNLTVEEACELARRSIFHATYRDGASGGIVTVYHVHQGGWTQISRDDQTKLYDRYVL
The assay is described as follows: Trypanosoma cruzi proteasome chymotrypsin-like activity (TcProtChymo) assay. Also: in the data most compounds retested in dose-response had high values. The class given is functional. The conditions noted are these: 9.37 µM.

For a further assay, the species on record is Homo sapiens. The assay is described as follows: To identify inhibition of the IFN signalling (Jak-Stat) pathway via expression of an eGFP reporter gene under the control of an IFN-stimulated response element (ISRE) containing MxA promoter. The class given is functional. The conditions noted are these: 30 µM.
Assay [7] has as its target T4, Tyrosyl-tRNA synthetase, putative (Trypanosoma cruzi (strain CL Brener)) (UniProt Q4DSP6).
T4 sequence (whole entry): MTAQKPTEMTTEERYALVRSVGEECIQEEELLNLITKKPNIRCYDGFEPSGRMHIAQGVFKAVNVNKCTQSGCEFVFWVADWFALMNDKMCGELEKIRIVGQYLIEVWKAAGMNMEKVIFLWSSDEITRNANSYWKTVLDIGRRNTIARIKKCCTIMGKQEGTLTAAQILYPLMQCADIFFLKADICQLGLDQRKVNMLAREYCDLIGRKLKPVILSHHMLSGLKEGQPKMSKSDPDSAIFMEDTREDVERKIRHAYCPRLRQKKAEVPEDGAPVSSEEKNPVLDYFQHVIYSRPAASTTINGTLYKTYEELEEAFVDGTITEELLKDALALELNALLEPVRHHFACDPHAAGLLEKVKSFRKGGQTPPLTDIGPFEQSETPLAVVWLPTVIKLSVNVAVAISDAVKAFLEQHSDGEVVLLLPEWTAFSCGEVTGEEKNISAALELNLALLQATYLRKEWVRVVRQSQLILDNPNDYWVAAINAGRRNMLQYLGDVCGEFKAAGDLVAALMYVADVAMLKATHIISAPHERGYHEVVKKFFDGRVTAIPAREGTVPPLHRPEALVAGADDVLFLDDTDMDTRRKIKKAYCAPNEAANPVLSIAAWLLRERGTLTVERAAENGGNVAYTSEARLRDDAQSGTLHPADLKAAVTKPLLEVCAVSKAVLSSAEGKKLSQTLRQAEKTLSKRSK
The assay is described as follows: Trypanosoma cruzi tyrosyl tRNA synthetase (TcYRS) _High Tyrosine SOP. Also: in the data most compounds retested in dose-response had high values. The assay is classed as functional. The conditions noted are these: 30 µM.

For assay [8], the target named is T4, Tyrosyl-tRNA synthetase, putative (Trypanosoma cruzi (strain CL Brener)). The assay is described as follows: Trypanosoma cruzi tyrosyl tRNA synthetase (TcYRS) SOP. The class given is functional. The note with it: 30 µM.
In assay [9] the target is Chromo domain-containing protein 1 (Saccharomyces cerevisiae (strain ATCC 204508 / S288c) (Baker's yeast)) (UniProt P32657). The assay is described as follows: ScCHD-1 Enzyme Inhibition Assay. Also: in the data most compounds retested in dose-response had high values. The class given is functional. The note with it: 30 µM.
Chain of Chromo domain-containing protein 1 (Saccharomyces cerevisiae (strain ATCC 204508 / S288c) (Baker's yeast)) (P32657 whole entry, the tested form may be a part): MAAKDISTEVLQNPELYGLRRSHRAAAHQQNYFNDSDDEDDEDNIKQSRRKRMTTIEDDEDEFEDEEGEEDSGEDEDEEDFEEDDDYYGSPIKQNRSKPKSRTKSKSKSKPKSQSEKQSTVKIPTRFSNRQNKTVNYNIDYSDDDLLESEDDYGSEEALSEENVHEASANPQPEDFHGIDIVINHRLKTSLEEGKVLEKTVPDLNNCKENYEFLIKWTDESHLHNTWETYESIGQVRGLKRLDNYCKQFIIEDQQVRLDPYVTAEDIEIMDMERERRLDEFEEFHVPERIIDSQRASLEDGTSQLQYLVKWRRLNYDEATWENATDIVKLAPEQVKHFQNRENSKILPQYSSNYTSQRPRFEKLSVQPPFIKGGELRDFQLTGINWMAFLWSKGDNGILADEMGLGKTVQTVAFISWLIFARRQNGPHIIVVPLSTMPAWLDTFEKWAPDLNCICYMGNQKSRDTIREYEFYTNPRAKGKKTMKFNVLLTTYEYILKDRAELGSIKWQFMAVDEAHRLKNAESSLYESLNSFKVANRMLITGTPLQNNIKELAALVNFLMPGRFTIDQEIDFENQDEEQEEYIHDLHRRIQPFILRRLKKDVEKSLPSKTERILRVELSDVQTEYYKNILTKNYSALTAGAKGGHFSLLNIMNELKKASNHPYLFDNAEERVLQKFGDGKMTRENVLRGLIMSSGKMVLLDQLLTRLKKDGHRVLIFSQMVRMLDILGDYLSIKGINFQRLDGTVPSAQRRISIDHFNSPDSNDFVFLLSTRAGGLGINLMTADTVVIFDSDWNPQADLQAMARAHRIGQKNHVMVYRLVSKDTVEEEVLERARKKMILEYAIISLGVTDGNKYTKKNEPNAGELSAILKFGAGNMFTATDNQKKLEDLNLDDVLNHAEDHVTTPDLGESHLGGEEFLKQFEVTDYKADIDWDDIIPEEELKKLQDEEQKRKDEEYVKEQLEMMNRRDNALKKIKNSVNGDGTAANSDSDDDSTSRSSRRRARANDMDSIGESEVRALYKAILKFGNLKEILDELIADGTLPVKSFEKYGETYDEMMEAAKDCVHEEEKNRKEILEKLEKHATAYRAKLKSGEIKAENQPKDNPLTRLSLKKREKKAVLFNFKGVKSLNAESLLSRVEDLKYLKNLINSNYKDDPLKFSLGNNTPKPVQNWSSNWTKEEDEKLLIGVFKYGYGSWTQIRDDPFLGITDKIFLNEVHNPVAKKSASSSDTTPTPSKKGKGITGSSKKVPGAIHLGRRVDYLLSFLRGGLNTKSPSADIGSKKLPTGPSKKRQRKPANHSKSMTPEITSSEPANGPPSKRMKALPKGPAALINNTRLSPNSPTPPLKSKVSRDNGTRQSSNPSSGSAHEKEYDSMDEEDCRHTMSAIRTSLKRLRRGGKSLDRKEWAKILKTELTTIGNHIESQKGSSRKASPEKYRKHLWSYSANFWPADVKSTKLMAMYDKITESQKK

Chain of Protein translocase subunit SecA (Escherichia coli (strain K12)) (P10408 whole entry): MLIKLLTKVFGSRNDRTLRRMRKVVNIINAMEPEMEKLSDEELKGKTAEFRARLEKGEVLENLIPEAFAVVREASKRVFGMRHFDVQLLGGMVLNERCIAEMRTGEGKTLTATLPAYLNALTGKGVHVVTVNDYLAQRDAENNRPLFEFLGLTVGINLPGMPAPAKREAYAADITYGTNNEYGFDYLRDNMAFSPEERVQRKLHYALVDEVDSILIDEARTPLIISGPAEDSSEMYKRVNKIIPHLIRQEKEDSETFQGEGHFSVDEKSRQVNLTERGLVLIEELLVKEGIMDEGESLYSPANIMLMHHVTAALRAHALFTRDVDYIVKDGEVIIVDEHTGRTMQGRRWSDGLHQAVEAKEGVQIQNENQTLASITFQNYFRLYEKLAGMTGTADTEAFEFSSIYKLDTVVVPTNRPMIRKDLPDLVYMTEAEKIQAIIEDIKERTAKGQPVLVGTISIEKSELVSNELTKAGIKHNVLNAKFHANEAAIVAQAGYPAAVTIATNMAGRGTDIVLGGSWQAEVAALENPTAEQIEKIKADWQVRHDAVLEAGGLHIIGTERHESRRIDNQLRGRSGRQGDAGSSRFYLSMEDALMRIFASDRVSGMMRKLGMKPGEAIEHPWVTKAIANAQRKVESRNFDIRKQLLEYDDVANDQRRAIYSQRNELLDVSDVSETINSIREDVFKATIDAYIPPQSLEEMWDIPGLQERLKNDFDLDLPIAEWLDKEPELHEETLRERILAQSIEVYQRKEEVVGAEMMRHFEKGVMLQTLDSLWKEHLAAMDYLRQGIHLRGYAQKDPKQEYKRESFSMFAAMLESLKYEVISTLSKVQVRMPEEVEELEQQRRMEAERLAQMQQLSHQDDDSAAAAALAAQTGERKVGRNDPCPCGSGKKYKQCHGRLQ
Chain of Sialic acid-binding Ig-like lectin 9 (Homo sapiens) (Q9Y336 whole entry): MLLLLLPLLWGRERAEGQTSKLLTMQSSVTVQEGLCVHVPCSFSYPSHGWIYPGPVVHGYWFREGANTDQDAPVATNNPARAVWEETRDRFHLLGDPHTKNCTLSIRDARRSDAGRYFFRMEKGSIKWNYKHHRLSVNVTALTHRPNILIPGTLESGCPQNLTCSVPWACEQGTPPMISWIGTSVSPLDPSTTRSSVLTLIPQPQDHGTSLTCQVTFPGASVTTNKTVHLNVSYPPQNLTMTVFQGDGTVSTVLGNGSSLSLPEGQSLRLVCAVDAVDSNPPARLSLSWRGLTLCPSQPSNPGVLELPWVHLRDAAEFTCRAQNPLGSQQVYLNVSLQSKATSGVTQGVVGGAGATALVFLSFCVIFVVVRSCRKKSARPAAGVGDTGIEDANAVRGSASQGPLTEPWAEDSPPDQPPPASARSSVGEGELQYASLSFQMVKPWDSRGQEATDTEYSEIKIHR

Take `Cc1nc(C(=O)N2CCCC(n3cncn3)C2)cs1` (stereo not drawn): the Percent Effect in assay [1] is -1.23%; in [2] it was -1.27%; in assay [3], 3.74%; in [4], 3.18%; in the assay on Trypanosoma cruzi, -0.718%; in [5], 2.8%. Further, the Percent Effect in assay [6] is 4.63%; in the assay filed under Homo sapiens, -1.7%; in [7], -38.5%; in [8], 5.06%; in [9], 0.874%.

`O=C(NC[C@]12COC[C@H]1CN(C1CCOCC1)C2)c1ccco1`: the Percent Effect in [1] was -5.25%; in [2] it was 10.7%; in assay [3], 4.78%; in assay [4], -6.09%; in the assay with Trypanosoma cruzi, -2.17%; in [5], 8.16%. Moreover, the Percent Effect in assay [6] is 12.8%; in the assay filed under Homo sapiens it was 5.24%; in assay [7] it was 9.57%; in assay [8], 8.97%; in [9], 0.371%.

As for `CC(C)c1ncc2c(n1)CN(Cc1nc(Cc3ccccc3)no1)CC2`, the Percent Effect in assay [1] is -3.61%; in [2], 10.8%; in assay [3] it was -1.07%; in assay [4], 3.74%; in the assay with Trypanosoma cruzi it was 2.69%; in [5], -2.77%. Besides, the Percent Effect is -5.92% in [6]; 10.2% in the assay listed under Homo sapiens; 17.8% in assay [7]; 23.2% in [8]; 0.435% in [9].

`O=C1NCCN1C1CCN(Cc2ccccn2)CC1`: the Percent Effect is -1.85% in assay [1]; 0% in assay [2]; -5.58% in assay [3]; 1.53% in assay [4]; -2.12% in the assay on Trypanosoma cruzi; 1.91% in assay [5]. In addition, the Percent Effect in [6] is 8.62%; in the assay filed under Homo sapiens, 0.116%; in assay [7] it was 3.7%; in assay [8] it was 2.44%; in assay [9], -3.18%.

On to `COc1ccccc1CNC(=O)C1=NN(c2ccc(C)cc2)C(=O)CN1`, for which the Percent Effect in assay [1] is -2.03%; in [2], 13.5%; in assay [3], -0.556%; in [4], 34.6%; in the assay with Trypanosoma cruzi it was -3.62%; in [5] it was -0.248%. The Percent Effect was 15.2% in [6]; 98.2% in the assay listed under Homo sapiens; -6.45% in assay [7]; -3.7% in assay [8]; -2.26% in assay [9].

Turning to `Cc1cc(C2CCCN(C(=O)c3cnn(C)c3)C2)ccn1` (stereo not drawn), the Percent Effect in assay [1] is -5.39%; in assay [2], 9.46%; in [3], 10.9%; in [4], 0.0727%; in the assay on Trypanosoma cruzi, 5.93%; in assay [5], -0.696%. For the same molecule, the Percent Effect was 12.3% in assay [6]; -13.7% in the assay filed under Homo sapiens; 8.6% in assay [7]; 11.7% in assay [8]; -9.36% in [9].

As to `Cc1noc([C@@H]2CC[C@@H]3[C@@H](CCN3S(=O)(=O)C3CC3)O2)n1`, the Percent Effect in assay [1] was 0.234%; in [2] it was 8.11%; in [3], 10.7%; in [4], -3.31%; with Trypanosoma cruzi, -4.3%; in assay [5] it was 3.33%. The Percent Effect in assay [6] was 17.2%; in the assay filed under Homo sapiens it was 4.51%; in [7], 5.94%; in assay [8], 11%; in assay [9] it was 6.55%.

Turning to `CC(C(=O)NCc1cccc(N2CC=CC2)c1)n1cccn1` (stereo not drawn), the Percent Effect was -6.41% in assay [1]; 0% in [2]; 3.53% in [3]; 1.65% in assay [4]; -1.5% with Trypanosoma cruzi; -1.15% in [5]. Moreover, the Percent Effect in assay [6] was -1.5%; in the assay filed under Homo sapiens, 22.9%; in assay [7] it was 0.49%; in assay [8], -2.44%; in assay [9] it was -1.88%.

The values above are taken from ChEMBL document CHEMBL3988442, “University of Dundee, Small-Polar-MMV Screening Library” (2021).
